KB-V1 MDR tox = qHTS assay for MDR1-selective chemotherapeutics: Primary screen using the drug-selected MDR subline cells KB-V1; KB-V1 MDR cells viability, CellTiter-Glo, 72 h; Potency, µM (doses to about 46.1 µM), actives largely listed as cytotoxic; 400,000 tested, 3.4% active; AID 1347076, 2019; also: nearly all actives have a fitted effect of over 60% in size
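Potencies derive from concentration-effect curves fitted to normalized luminescence (CellTiter-Glo) of KB-V1 cells treated for 72 h at 37 degrees C in phenol-red-free DMEM containing 10% FBS.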
KB-3-1 cytotox = qHTS assay for MDR1-selective chemotherapeutics: Primary screen using the parental adenocarcinoma cell KB-3-1; KB-3-1 viability, CellTiter-Glo ATP luminescence, 72 h; Potency, µM (doses to about 46.1 µM), actives largely listed as cytotoxic; 400,000 tested, 1.4% active; also: nearly all actives have a fitted effect of over 60% in size
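KB-3-1 cells, DMEM (no phenol red) + 10% FBS; compound by pin transfer, 72 h, 37 °C. Readout: CellTiter-Glo luminescence after 10 min. Data normalized, curve-fitted.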
TDP1 cell noCPT = qHTS for Inhibitors of human tyrosyl-DNA phosphodiesterase 1 (TDP1): qHTS in cells in absence of CPT; DT40 Tdp1-/- hTDP1 cells, no CPT, ATP luminescence, 48 h; Potency, µM (series often up to 46.2 µM), for the others: top-dose activity change, negative = growth inhibition, actives largely listed as inhibitors; 420,000 tested, 15% active; also: nearly all actives have a fitted effect of over 55% in size
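Camptothecin absent (DMSO only). Human TDP1-complemented DT40 knockout cells, 400 cells/well, 37 °C for minimum 48 hr; ATP measured via CellTiter-Glo, 30 min dark incubation, luminescence.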
HT1080 IDH1KD tx = qHTS for induction of synthetic lethality in tumor cells producing 2HG: qHTS for the HT-1080-IDH1KD cell line; HT-1080 IDH1 knockdown viability, ATP luminescence, 48 h; Potency, µM (highest dose often 46.1 µM), inactives show top-dose activity, negative = toxicity, actives largely listed as cytotoxic; 360,000 tested, 2% active; AID 686971, 2013;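 also: 0% = DMSO wells and -100% = cell-free medium wells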
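IDH1KD HT-1080 cells, 750/well, RPMI + 5% FBS; compound pinned after 2 h settling; 48 h, 37 °C; CellTiter-Glo luminescence; % activity normalised to DMSO and no-cell wells; curves fitted, classed by r2 and efficacy.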
HT1080-NT tox = qHTS for induction of synthetic lethality in tumor cells producing 2HG: qHTS for the HT-1080-NT fibrosarcoma cell line; HT-1080-NT fibrosarcoma viability, CellTiter-Glo ATP luminescence, 48 h; Potency, µM (series often up to 46.1 µM), for the others: top-dose activity, negative = less viability, actives largely listed as cytotoxic; 360,000 tested, 1.6% active; AID 686970, 2013;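 also: NT is the 2HG producing partner of a matched IDH1 knockdown line; 0% = DMSO-treated cells and -100% = media-only wells without cells; nearly all actives have a fitted effect of over 55% in size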
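HT-1080-NT fibrosarcoma cells (2HG-overproducing), 750 cells/well in RPMI with 5% FBS, dosed after 2 h and incubated 48 h at 37C. CellTiter-Glo luminescence normalized to DMSO and no-cell wells; concentration-response curves fitted and classed.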
TDP1 cell CPT = qHTS for Inhibitors of human tyrosyl-DNA phosphodiesterase 1 (TDP1): qHTS in cells in presence of CPT; chicken DT40 Tdp1-/-;hTDP1 cells + 20 nM CPT, ATP luminescence, 48 h; Potency, µM (top dose mostly 46.2 µM), for the others: at the top dose activity change, negative = growth inhibition, actives largely listed as inhibitors; 420,000 tested, 12% active; AID 686979, 2013; also: nearly all actives have a fitted effect of over 55% in size
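Cell growth measured by CellTiter-Glo luminescence after a minimum 48 h, 37 C compound exposure with 20 nM CPT in Tdp1-knockout DT40 cells stably expressing hTDP1, seeded 400/well; qHTS titration format.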
An asterisk follows results filed as active; i = inactive; ? = inconclusive; / = not tested or not shown; [ ] = remark or other dose. In the library only some 19% were active in any assay of this set; here they are far more common. Calls follow the shape of the dose curve; as a rule, active = well fitted curve in the direction sought with a large enough effect; inconclusive = small, poorly fitted or top-dose-only effect, or another doubt; inactive = no such curve, though single readings can be large; an effect the other way counts as inactive or inconclusive. Unless noted, % is scaled to controls: 0 for no effect and ±100 for the full control effect; potency is read from the fitted curve at half-maximal effect.

SMILES | KB-V1 MDR tox | KB-3-1 cytotox | TDP1 cell noCPT | HT1080 IDH1KD tx | HT1080-NT tox | TDP1 cell CPT
CCc1cccc(C)c1Nc1c(-c2ccc(SC)cc2)nc2sccn12 | / | / | 23µM* | / | / | ?
COCCOc1cc(NC(=O)c2sccc2Oc2ccc([N+](=O)[O-])cc2F)c(Cl)cc1Cl | ? | ? | 18µM* | -15% | -13% | ?
CC(NC(=O)c1cccc(Cn2cc([N+](=O)[O-])cn2)c1)c1ccc(C(C)(C)C)cc1 (stereo not given) | 21µM* | i | ? | ? | -1% | ?
Cc1ccc(-c2nnn(CC(=O)N(c3ccc(F)cc3)C(C(=O)NC(C)(C)C)c3ccco3)n2)o1 (stereo not given) | i | ? | ? | -14% | -16% | -3%
O=C(Nc1cccc([N+](=O)[O-])c1)Nc1cnccn1 | i | i | 3% | 14% | 3% | 1%
CC1=C(C(=O)Nc2ccc(Cl)cc2)C(c2ccc(C(F)(F)F)cc2)n2nnnc2N1 (stereo not given) | i | i | / | / | / | /
Cc1cccc(Nc2nnc(SCC(=O)c3c(N)n(C4CC4)c(=O)[nH]c3=O)s2)c1 | i | i | ? | -7% | -1% | -17%
CCC1CCCCN1C(=O)Cn1nc([N+](=O)[O-])c(Cl)c1C (stereo not given) | i | i | -4% | -15% | 18% | -12%
C=CCSc1nc(-c2ccc(OC)cc2)c(C#N)c(=O)n1CC=C | i | i | 26µM* | ? | -33% | 16µM*
COc1cccc(Nc2ncc3nc(-c4ccc(F)cc4)c(=O)n(CCC#N)c3n2)c1 | / | / | -25% | / | / | 14%
COc1ccc(NC(C)=O)cc1NC(=O)c1cccc(S(=O)(=O)N2CCc3ccccc32)c1 | i | i | -11% | -8% | -8% | -16%
COc1ccc(NC(=O)C2(C)CCN2C(=O)Cc2ccccc2)cc1OC (stereo not given) | i | i | ? | ? | 19% | ?
O=C(NCc1ccc2c(c1)OCO2)C1CCCN(S(=O)(=O)c2cccc3cccnc23)C1 (stereo not given) | i | i | 16µM* | -3% | -2% | ?
O=c1c2cnn(-c3ccccc3)c2nc(-c2cccs2)n1-c1ccc(Cl)cc1 | i | i | 0.58µM* | 4% | 2% | 0.46µM*
Cc1ccc(OCC(=O)N(Cc2ccc(N(C)C)cc2)C2CCS(=O)(=O)C2)cc1 (stereo not given) | i | i | 0% | 11% | -1% | 2%
COc1cc2c(cc1OC)C(=O)N1[C@H]3c4cc(C)ccc4OC[C@@H]3[C@H](c3ccccc3)[C@]1(C)C(=O)N2 | ? | ? | 21µM* | 16µM* | ? | 18µM*
Cc1ccc(C)c(NC(=O)CN(C)C(=O)c2cc(S(=O)(=O)N3CCOCC3)ccc2N2CCCC2)c1 | / | / | -28% | -10% | -4% | -17%
CN(C)S(=O)(=O)c1ccc(NC(=O)N2CCN(c3cccc(C(F)(F)F)c3)CC2)cc1 | ? | ? | 2.6µM* | ? | ? | 3.7µM*
Cc1nnc(SCC(=O)N2CC(=O)Nc3ccccc32)n1Cc1ccccc1 | i | i | -2% | -2% | 0% | 2%
COc1ccc(C)cc1NC(=O)C(Sc1nnc(-c2ccncc2)n1-c1ccc(Cl)cc1)c1ccccc1 (stereo not given) | ? | ? | 16µM* | ? | 3% | ?
Nc1ccc(N2CCCCC2)c(S(=O)(=O)Nc2ccccc2Cl)c1 | i | i | -22% | -14% | -16% | -3%
CCOC(=O)C(Sc1cc(C)nc(N)n1)C(C)=O (stereo not given) | i | i | 0% | 12% | 4% | -14%
CC(C)C(c1nnnn1C1CCCC1)N1c2ccccc2CC1C (stereo not given) | 15µM* | i | 13µM* | -27% | -26% | 21µM*
COC(=O)CCn1cnc2onc(-c3cc(F)cc(F)c3)c2c1=O | i | i | -28% | / | / | 19%
COc1cc2nc(SCC(=O)Nc3ccc(F)cc3)n3nc(CCn4c(C)nc5ccccc54)nc3c2cc1OC | i | i | 5.2µM* | / | / | 2.1µM*
SMILES | KB-V1 MDR tox | KB-3-1 cytotox | TDP1 cell noCPT | HT1080 IDH1KD tx | HT1080-NT tox | TDP1 cell CPT
Cc1cccc(N2CCN(C(=O)CCNS(=O)(=O)c3ccc4c(c3)CCN4C(=O)C3CC3)CC2C)c1 (stereo not given) | i | i | 8.2µM* | / | / | 5.8µM*
Cc1ccc(NC(=S)N(CCCN2CCOCC2)Cc2cccnc2)cc1C | ? | ? | -11% | -2% | -10% | 1%
CCn1c(CN2CCOCC2)nc2cc(NC(=O)c3cccc([N+](=O)[O-])c3)ccc21 | i | i | -27% | / | / | ?
Cc1nc2oc3c(NCc4ccccn4)ncnc3c2c2c1COC(C)(C)C2 | 2.1µM* | ? | ? | 1% | -3% | -24%
CCOC(=O)Cc1ccc(NS(=O)(=O)c2ccc(SC)cc2)cc1 | i | i | ? | -13% | 1% | ?
N#Cc1ccc(S(=O)(=O)NC2CCCCNC2=O)cc1 (stereo not given) | i | i | -3% | 14% | 2% | 16%
O=c1cnc2cnc(Oc3cccc(Cl)c3)nc2n1C[C@H]1CCCO1 | / | / | -17% | / | / | ?
CC(C)C[C@@H](C(=O)O)N(Cc1cccc(CN([C@@H](CC(C)C)C(=O)O)S(C)(=O)=O)c1)S(C)(=O)=O | i | i | -1% | 11% | 29% | 5%
CCCn1c(CN2CCN(C(=O)OCC)CC2)nc2cc(NC(=O)C(C)C)ccc21 | ? | ? | 12µM* | ? | -26% | 21µM*
COc1cc(/C=N/NC(=O)c2ccc(CN3C(=O)c4cccc5cccc3c45)cc2)cc(OC)c1O | i | ? | ? | ? | -29% | 13µM*
COc1ccc(NC(=O)c2cc(C)nc3ccccc23)cc1S(=O)(=O)Nc1ccccc1Cl | ? | i | ? | -4% | 3% | -14%
CCCNC(=O)Cn1c(=O)/c(=C\c2ccc(-c3cccc([N+](=O)[O-])c3)o2)s/c1=C\C(=O)C(C)(C)C | i | ? | 23µM* | 0% | 0% | 23µM*
NC(=O)c1ccccc1NC(=O)c1ccc2c(c1)OCO2 | i | i | ? | -10% | -2% | -11%
Cc1ccc2c(c1)[C@H]1[C@H](CO2)[C@H](c2ccccc2)[C@]2(C)C(=O)Nc3ccc(F)cc3C(=O)N12 | ? | ? | 21µM* | 5.8µM* | ? | 21µM*
COC(=O)c1cc(Cl)c(NC(=O)/C=C/c2ccc(OC)c(OC)c2)cc1OC | ? | i | 23µM* | -6% | -7% | ?

Compound activity (PubChem BioAssay)
